Hit rate of the full screen: of about 350,000 compounds, about 9,900 (2.8%) were called active. Entries that show only a call come without a potency. Roughly 15% stayed inconclusive and do not appear here. Calls come from the whole dose curve; as a rule, active = well fitted activation curve with a large enough effect; inconclusive = small, poorly fitted or top-dose-only effect; inactive = no such curve, though single readings can be large or run the other way. The sample as a whole holds a higher share of actives than the screen did.

Experimental findings from PubChem BioAssay AID624296 (National Center for Advancing Translational Sciences (NCATS), 2012) are described below.
Potency is the fitted concentration of half-maximal effect.

A short description of this test: A quantitative high throughput screen for small molecules that induce DNA re-replication in MCF 10a normal breast cells. Note: nearly all actives have a fitted effect of over 50% in size. The note with it: MCF 10A DNA re-replication, Hoechst nuclear intensity, 48 h; series mostly up to 46.1 µM.
For the molecule `COc1ccc(CNC(=O)CN2C(=O)c3ccccc3S2(=O)=O)cc1`, the Potency entry is “inactive”.

As to `Cn1c(=O)[nH]c2c(c(C(=O)O)nn2C)c1=O`, the Potency result was “inactive”. `Cc1ccc(C2CC(=O)NC(SCC(=O)OCc3ccccc3)=C2C#N)o1` (configuration not stated): the Potency was 20.6 µM (active).

With `O=C(COC(=O)C1CCCO1)Nc1nc(-c2ccc(F)cc2)cs1` (configuration not stated), the Potency entry is “inactive”. On to `COc1cc2ccccc2cc1C(=O)Nc1ccccc1C`, for which the Potency entry was “inactive”. `CCOC(=O)N1CCN(C(=O)c2ccc(S(=O)(=O)Nc3cccc(C(F)(F)F)c3)cc2)CC1`: the Potency entry is “inactive”. Take `COc1ccc(CCC(=O)N2CCN(S(=O)(=O)c3ccc(OC)cc3)CC2)cc1`: the Potency result was “inactive”. For `O=C(NCc1ccc2c(c1)OCO2)c1ccc(Cl)s1`, the Potency result was “inactive”.

`O=C(CSc1cccc[n+]1[O-])c1ccc(Cl)cc1`: the Potency result is “inactive”. The value for `O=C(O)c1ccc(Cn2c(=S)[nH]c3cc(Cl)ccc3c2=O)cc1` was “inactive”; that for `O=C(NCc1ccc2c(c1)OCO2)c1cc(F)c(F)cc1Cl` was “inactive”; that for `CCCC(O)(CCC)C(=O)NN(C(=O)CCl)c1cccc(C)c1` was 14.6 µM (active). With `CCOc1cc(C2C(C(=O)OC)=CN(C3CCCC3)C=C2C(=O)OC)cc(Br)c1O`, the Potency result is “inactive”. `CCS(=O)(=O)c1cc([N+](=O)[O-])c(Sc2ccccc2N)s1`: the Potency result is “inactive”. As to `O=C(OCCOc1ccccc1Cl)c1cc(S(=O)(=O)N2CCCCC2)ccc1N1CCOCC1`, the Potency entry was “inactive”. For the molecule `Cc1ccc(S(=O)(=O)N2[C@@H](c3cccc4ccccc34)C(C(=O)O)=C[C@H]2C(C)(C)C)cc1`, the Potency entry is “inactive”. For `COc1ccc(S(=O)(=O)N2CCOCC2)cc1NC(=O)CSc1cc(C)ccc1C`, the Potency result was “inactive”. The value for `CCC(=O)Nc1ccc2nc(C)n(Cc3ccccc3Cl)c(=O)c2c1` was “inactive”.

As for `Cc1ccc(S(=O)(=O)N2CCN(C(=O)c3cc(S(=O)(=O)N4CCOCC4)ccc3F)CC2)cc1`, the Potency entry was “inactive”. With `C=CCSC1=C(C#N)C(c2cc(Br)c(O)c(OC)c2)CC(=O)N1` (configuration not stated), the Potency entry is “inactive”. The value for `Cc1ccc(O)c(NC(=S)NC(=O)COc2ccc(Br)cc2)c1` was 20.6 µM (active). Take `CC(C)(C)OC(=O)N1CCC(NC(=O)c2[nH]cnc2C(=O)N[C@@H](Cc2ccccc2)C(=O)OCc2ccccc2)CC1`: the Potency is 14.6 µM (active). Take `CCOC(=O)c1ccccc1NC(=O)CSc1nc2ccccc2c(=O)[nH]1`: the Potency was 18.4 µM (active).

For the molecule `Cc1ccc2c(c1)C1C[N+](C)(CC(=O)c3ccccc3)CCC1N2C(=O)c1ccccc1Cl` (configuration not stated), the Potency entry is “inactive”.

`COc1ccc(OC)c(Cc2cnc3nc(N)nc(N)c3c2C)c1`: the Potency result was “inactive”. Regarding `Cc1cccn2c(=O)c3cc(C(=O)NC4CCCCC4)sc3nc12`, the Potency entry is “inactive”.

`CCCn1nc(NS(=O)(=O)c2ccc(F)cc2)c2cc3ccccc3nc21`: the Potency entry was “inactive”.

In the case of `COc1ccc(C(=O)COC(=O)CN2C(=O)C3CC=CCC3C2=O)c(OC)c1` (configuration not stated), the Potency result was “inactive”. Take `CN(C)/N=C/c1cn(-c2ccccc2)nc1-c1cccnc1`: the Potency entry was “inactive”. For the molecule `Cc1ccc(C(=O)NCCNC(=O)c2cnccn2)cc1`, the Potency entry was “inactive”. The value for `S=c1[nH]nc(-c2cccnc2)n1/N=C/C(Cl)=C\c1ccccc1` was 13 µM (active); that for `CC(=O)c1c(OCC(=O)N(C)C2CCCCC2)ccc2c(C)cc(=O)oc12` was “inactive”. For the molecule `O=C(Nc1ccccc1-c1ccccc1)c1cccs1`, the Potency entry was “inactive”. The value for `CN(C(=O)c1ccc(NC(=O)Cc2cccc(NC(=O)C3CCN(C(=O)c4ccccc4)CC3)c2)cc1)C1CC1` was “inactive”.

On to `O=C(NCCc1ccccc1)C1CCN(S(=O)(=O)c2ccc(Br)s2)CC1`, for which the Potency result is “inactive”. Turning to `CCCCCOc1ccc(/C=C/C(=O)NCCc2nc3ccccc3[nH]2)cc1OC`, the Potency was 20.6 µM (active). With `O=C(/C=C/c1ccc(Cl)c([N+](=O)[O-])c1)c1cccnc1`, the Potency is 5.17 µM (active). `Cc1cccn2c(=O)c(/C=C(\C#N)C(N)=O)c(N3CCCCCC3)nc12`: the Potency entry is “inactive”.

On to `COc1cccc(C2=CC(=O)C[C@H](c3ccc(OC)c(OC)c3)C2)c1`, for which the Potency result was “inactive”. In the case of `C=CC[C@@H](CC(=O)N[C@@H](CO)Cc1ccccc1)C(=O)NCCOC(=O)[C@@H](CC=C)CC(=O)OC(C)(C)C`, the Potency result is “inactive”. For `CC(NC(=O)COC(=O)CCC(=O)c1ccc(Cl)cc1)c1ccccc1` (configuration not stated), the Potency entry is “inactive”. Regarding `COc1ccc(Sc2nc(-c3ccccc3)ncc2OC)cc1`, the Potency entry is “inactive”. In the case of `O=C(O)CCC(=O)N(Cc1cccs1)Cc1cccs1`, the Potency result was “inactive”. With `COC(=O)CCCCCN1C(=O)NC(c2ccc(-c3ccccc3)cc2)C(C(=O)OCc2ccccc2)=C1C` (configuration not stated), the Potency is 3.26 µM (active). Regarding `Cc1cc2c(cc1C)NC1(C[C@H]3CCC(=O)N4CC[C@@H](C1)[C@@H]34)C(=NC(C)(C)CC(C)(C)C)N2` (some centres not stated), the Potency result is “inactive”. The value for `NC(=O)Nc1ccc(C(=O)OCC(=O)NC2CCCc3ccccc32)cc1` (configuration not stated) was “inactive”. On to `Cc1cc(C)n(-c2nnc(N3CCN(c4ccccc4)CC3)nn2)n1`, for which the Potency entry is “inactive”. As to `Cc1ccccc1Nc1nc(N)nc(COC(=O)CCC(=O)c2ccc(F)cc2)n1`, the Potency result was “inactive”.

In the case of `Clc1ccccc1CSc1nnc(-c2ccco2)c(-c2ccco2)n1`, the Potency was 18.4 µM (active). Turning to `CSc1ccc(S(=O)(=O)NCC(=O)OCC(=O)NC2(C#N)CCCCC2)cc1[N+](=O)[O-]`, the Potency entry is “inactive”. Take `CCN(CC)S(=O)(=O)c1ccc(NC(=O)c2cccnc2Cl)c(NC(=O)c2cccnc2Cl)c1`: the Potency was 18.4 µM (active). The value for `CC(=O)NC12CC3CC(C1)CC(C(=O)N1CCN(S(=O)(=O)c4cccs4)CC1)(C3)C2` was “inactive”. As for `Cc1ccc(CNC(=O)COC(=O)C2CCC2)cc1`, the Potency entry is “inactive”. For the molecule `Cc1cccn2c(=O)c3cc(C(=O)N4COCC4(C)C)n(C)c3nc12`, the Potency result is “inactive”. `O=C(N[C@H]1C/C=C\C(c2ccc(F)cc2)N(Cc2ccccc2)C(=O)C1)OCC1c2ccccc2-c2ccccc21` (some centres not stated): the Potency result is “inactive”. With `COc1cc(C2C(C(=O)c3ccc(C)o3)=C(O)C(=O)N2Cc2cccnc2)ccc1O` (configuration not stated), the Potency entry is “inactive”. For the molecule `Cc1ccc(Cn2c(C)c3cnn(CC(=O)NCCN4CCOCC4)c(=O)c3c2C)cc1`, the Potency result is “inactive”.

In the case of `CCCc1cc(=O)[nH]c(SCC(=O)Nc2ccc(S(=O)(=O)N3CCCC3)cc2)n1`, the Potency result was “inactive”. The value for `COc1ccc(C2=NOC(C(=O)NCc3ccco3)C2)cc1OC` (configuration not stated) was 4.61 µM (active). For `COc1ccc(CCNC(=O)COC(=O)c2cnc(Cl)c(Cl)c2)cc1`, the Potency result is “inactive”. Consider `O=C(O)c1ccc(S(=O)(=O)c2ccccc2)s1`, for which the Potency result was “inactive”. In the case of `COc1cccc(CNC(=O)Cc2csc(Nc3nc(=S)[nH]c4ccccc34)n2)c1`, the Potency entry was “inactive”.

For `O=C(NCc1ccccc1)C1=C[C@H](C2CC2)C[C@H](OCc2ccc(CO)cc2)O1`, the Potency result is “inactive”. The value for `Nc1ccccc1SC(C[N+](=O)[O-])c1ccccc1` (configuration not stated) was 10.3 µM (active); that for `CCOc1ccc(-c2n[nH]c(C)c2-c2ccccn2)c(O)c1` was “inactive”; that for `CCC(C)N1C(=O)S/C(=C/c2ccc(Sc3nc4ccccc4[nH]3)o2)C1=O` (configuration not stated) was 8.2 µM (active). `CC/C(=N\NC(=O)c1ccccc1Cl)c1ccc(Br)s1`: the Potency entry was “inactive”.
